Values joined by “and” are separate entries in the source; they are usually repeats but may differ in a detail not shown here. Equal values may be shown once. Some compounds were tested as several samples or in several runs, with calls that do not always agree. Active and inactive are the calls of the source. How the source made its calls: active means hit-call score of the fitted dose curve at least 0.9, where 1 is the maximum; inactive means score below 0.9.

AC50 and outcome data for 15 compounds are collected here from PubChem BioAssay (EPA / NIEHS).

Test [1] can be described thus: CCTE_Shafer_MEA_dev_mutual_information_norm: CCTE's Neural Network Formation Assay for Mutual Information Normalization, Shafer Lab (AID 2284091).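 On AC50: mutual information between electrodes summarised as area under curve across four recording days; potency is for a decrease in mutual information relative to DMSO.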 A digest of the protocol: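 Primary rat cortical neurons on PEI-coated 48-well MEA plates, 1.5 x 10^5 cells/well, exposed from day 0 through day 12 with re-dosing at DIV 5 and 9. Mutual information between electrodes recorded days 5, 7, 9, 12; trapezoidal AUC, loss-of-signal fit versus DMSO.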

Test [2] in a line: CCTE_Shafer_MEA_dev_correlation_coefficient_mean: CCTE's Neural Network Formation Assay for Mean Correlation Coefficient, Shafer Lab (AID 2284093).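 On AC50: well mean pairwise spike train correlation integrated as AUC over recording days 5 to 12; potency fitted for loss of correlation relative to DMSO vehicle wells.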 In short, it runs like this:
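Read-out: well-mean correlation coefficient of spike trains between electrode pairs, collapsed over four recording days as trapezoidal area-under-the-curve. Developing rat cortical neuron networks grown on MEAs received test chemical continuously from plating.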

A short description of test [3]: UKN2_HCS_IMR90_neural_migration: University of Konstanz (UKN) Leist Lab Neural Crest Cell Migration Assay in human induced IMR90 Pluripotent Stem Cells (UKN2) (AID 2284204). Particulars: actives raise or lower the signal. In short, it runs like this:
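iPSC-derived IMR90 neural crest cells seeded around stoppers on PLO/laminin/fibronectin; migration started in N2-S medium with EGF/FGF, compounds added after 24 h for 24 h. Migration into cell-free area imaged after calcein-AM/Hoechst staining; bidirectional fit versus DMSO.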

Test [4] is described as follows: IUF_NPC1b_proliferation_BrdU_72hr: Leibniz Research Institute for Environmental Medicine (IUF) 72-hour Neural Progenitor Cell Bromodeoxyuridine (BrdU) Proliferation Assay (NPC1b) (AID 2284207). A digest of the protocol: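 BrdU luminescence ELISA quantified DNA synthesis over the last 16 h of a 72 h exposure, fitted against DMSO. Primary hNPC spheres from gestational week 16-19 cortex grown with EGF/FGF at 37C, pH 7.2-7.6.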

Test [5] can be described thus: IUF_NPC1a_proliferation_area_72hr: Leibniz Research Institute for Environmental Medicine (IUF) 72-hour Neural Progenitor Cell Proliferation Area Assay (NPC1a) (AID 2284208). In short, it runs like this: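 hNPC spheres (human fetal cortex, GW 16-19), one per poly-Hema U-bottom well; EGF+FGF medium; dosed day 0, no re-dosing; 72 h, 37C, 5% CO2; phase-contrast sphere area; DMSO = baseline; minus-GF = positive ctrl.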

Test [6] in a line: CCTE_Mundy_HCI_Cortical_Synap_Neur_Matur_NeuriteSpotCountPerNeuriteLength: CCTE's Synaptogenesis and Neurite Maturation Assay in rat cortical cells for Neurite Spot Count per Neurite Length, Mundy Lab (AID 2284210). In short, it runs like this: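 Rat primary cortical cultures, AraC added at DIV 5 to suppress glia; chemical exposure from DIV 7 to DIV 12. Fixed cells stained for MAP2 and synaptophysin plus Hoechst; synaptophysin puncta per neurite length quantified by high-content imaging, relative to DMSO.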

Test [7] can be described thus: CCTE_Mundy_HCI_Cortical_Synap_Neur_Matur_BPCount: CCTE's Synaptogenesis and Neurite Maturation Assay in rat cortical cells for Branch Point Count, Mundy Lab (AID 2284211). A digest of the protocol:
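Branch point number is quantified by automated imaging of fluorescently labelled neurites and synapses in rat primary cortical neurons exposed from DIV 7 to DIV 12. Activity is analysed relative to DMSO negative control.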

Test [8] in a line: CCTE_Mundy_HCI_Cortical_NOG_NeuriteCount: CCTE's Neurite Outgrowth Assay in rat cortical cells for Neurite Count, Mundy Lab (AID 2284212).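 Further: cells fixed about two days after chemical exposure began.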 A digest of the protocol: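 Neurite number per cell from high-content imaging of betaIII-tubulin immunostaining, with Hoechst nuclear counterstain.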
A short description of test [9]: CCTE_Mundy_HCI_Cortical_NOG_NeuriteLength: CCTE's Neurite Outgrowth Assay in rat cortical cells for Neurite Length, Mundy Lab (AID 2284213).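 On AC50: neurites imaged about 48 to 50 h after chemical exposure began.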 In short, it runs like this: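 Neurite length was read by high-content imaging of βIII-tubulin-labelled neurites in rat primary cortical cultures. Activity was fitted relative to DMSO.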
Test [10] can be described thus: UKN4_HCS_LUHMES_neurite_outgrowth: University of Konstanz (UKN) Leist Lab Neurite Outgrowth Assay in human LUHMES cells (UKN4) (AID 2284206). Conditions: actives raise or lower the signal. A digest of the protocol:
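LUHMES neuronal precursors differentiated 2 days, replated without cAMP/GDNF, then exposed to chemicals for 24 h. Neurite area imaged by high-content microscopy after calcein-AM staining; Hoechst H-33342 marks viability. Bidirectional fit versus DMSO.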

As for `CC[C@H](C)[C@H]1O[C@]2(C=C[C@@H]1C)C[C@@H]1C[C@@H](C/C=C(\C)[C@@H](O[C@H]3C[C@H](OC)[C@@H](O[C@H]4C[C@H](OC)[C@@H](O)[C@H](C)O4)[C@H](C)O3)[C@@H](C)/C=C/C=C3\CO[C@@H]4[C@H](O)C(C)=C[C@@H](C(=O)O1)[C@]34O)O2` (tested in a mixture with another compound), the AC50 was 2.68 nM (active) and 0.647 nM (active) in test [1]; 89.5 nM (active) and 4.11 nM (active) in test [2]; 3.78 µM (active) in [3]; 8.2 µM (active) in test [4]; 5.05 µM (active) in test [5]; 2.51 µM (active) in [6]. Further, the AC50 is 0.896 µM (active) in test [7], 8.88 µM (active) in test [8] and 8.48 µM (active) in test [9].

For `Oc1cc(Cl)ccc1Oc1ccc(Cl)cc1Cl`, the AC50 in test [1] is 8.5 µM (active); in [2] it was 9.23 µM (active).

In the case of `CC1(C)C(C=C(Cl)Cl)C1C(=O)OC(C#N)c1ccc(F)c(Oc2ccccc2)c1` (stereo unspecified), the AC50 was 268 nM (active) and 6.41 µM (active) and 2.77 µM (active) in test [1]; 1.06 µM (active) and 8.22 µM (active) and 7.24 µM (active) in [2]; 8.05 µM (active) in test [4]; 82.7 µM (active) in [6]; 49.9 µM (active) and 15 µM (active) in [7]; 77.2 µM (active) in test [8]. For the same compound, in [9], the AC50 was 79.7 µM (active). The outcome in test [3], in test [5], in test [6], in test [8] and in [9] was inactive.

For `O=C(O)C(F)(F)C(F)(F)C(F)(F)C(F)(F)C(F)(F)C(F)(F)C(F)(F)F`, the outcome in test [1], in [2], in test [3], in test [5], in test [6] and in test [7] was inactive. The compound was called inactive in test [8] and in test [9]. Besides, the AC50 in test [10] is 78.1 µM (active); in test [4], 6.45 µM (active) and 11.7 µM (active).

Turning to `CC1(c2ccc(Oc3ccccc3)cc2)OC(=O)N(Nc2ccccc2)C1=O` (stereo unspecified), the AC50 in test [1] was 1.34 µM (active); in [2], 1.79 µM (active); in test [5], 39.6 µM (active); in [6], 37.6 µM (active); in [7], 20.2 µM (active); in test [8] it was 55.8 µM (active). Further, the AC50 in test [9] was 61.3 µM (active). The call in test [3] and in [4] was inactive.

For `CNC(=O)CSP(=S)(OC)OC`, the AC50 is 50 µM (active) in test [1]; 50 µM (active) and 15 µM (active) in test [2]; 50 µM (active) in test [7]. The result in test [1], in test [4], in test [5], in test [6], in [7] and in test [8] was inactive. For the same compound, the outcome in test [9] was inactive.

Take `CCC(C)(C)C(=O)OC1=C(c2ccc(Cl)cc2Cl)C(=O)OC12CCCCC2`: the result in [1], in test [2], in test [10], in test [4], in [5] and in test [6] was inactive. The call in test [7], in [8] and in test [9] was inactive.

For `COP(=S)(OC)Oc1ccc([N+](=O)[O-])cc1`, the compound was classed as inactive in [1], in test [10], in test [4], in test [5], in [6] and in test [7]. Further, the AC50 in test [2] is 23 µM (active); in test [8] it was 23.4 µM (active); in test [9], 23.7 µM (active).

For `COP(=O)(OC)OC=C(Cl)Cl`, the AC50 in test [1] was 0.378 µM (active); in [2] it was 0.656 µM (active); in test [5], 14.2 µM (active); in test [7], 49 µM (active); in test [8], 77.3 µM (active); in test [9], 57.5 µM (active). Further, the result in test [1], in test [2], in test [3], in test [4], in [6] and in test [7] was inactive. Further, the result in test [8] and in test [9] was inactive.

Regarding `ClC1C(Cl)C(Cl)C(Cl)C(Cl)C1Cl` (stereo unspecified), the call in test [1], in test [2], in test [3] and in test [10] was inactive.

Consider `O=C(O)COc1ccc(Cl)cc1Cl`, for which the AC50 in test [1] is 12.1 µM (active); in test [4], 50.1 µM (active). Also, the result in [2], in [3], in [5], in test [6], in [8] and in test [9] was inactive.

Turning to `O=S1OCC2C(CO1)C1(Cl)C(Cl)=C(Cl)C2(Cl)C1(Cl)Cl` (stereo unspecified), the AC50 was 7.83 µM (active) in test [1]; 8.13 µM (active) in test [2]; 13.9 µM (active) in [3]; 16.3 µM (active) in [10]; 22.4 µM (active) in test [6]; 15 µM (active) in test [7]. Further, the AC50 in test [8] is 22.1 µM (active); in test [9], 23.8 µM (active). For the same compound, the result in test [4] and in [5] was inactive.

Turning to `CC(C)N(C(=O)COc1nnc(C(F)(F)F)s1)c1ccc(F)cc1`, the outcome in test [1], in test [2], in test [3], in test [10], in test [4] and in test [5] was inactive. In addition, the outcome in test [6], in test [7], in test [8] and in test [9] was inactive. For the same compound, the AC50 in [2] was 15 µM (active).

`O=S(=O)(O)C(F)(F)C(F)(F)C(F)(F)C(F)(F)C(F)(F)C(F)(F)C(F)(F)C(F)(F)F`: the AC50 was 25 µM (active) in test [1]; 68.6 µM (active) in [2]; 114 µM (active) in test [3]; 19.1 µM (active) in [10]; 12.6 µM (active) in test [4]. Moreover, the compound was called inactive in test [1], in test [2], in [3], in test [4], in test [5] and in [6]. The result in [7], in test [8] and in [9] was inactive.

As to `O=[N+]([O-])/N=C1\NCCN1Cc1ccc(Cl)nc1`, the result in test [1], in [2], in [3], in test [10], in test [4] and in test [5] was inactive. In addition, the outcome in test [6], in [7], in [8] and in [9] was inactive.

For orientation: AC50 means the midpoint of the concentration-response curve, whichever way the signal moves.
